Results on 30 compounds are retold here after the supplement of paper PMC13380429.

The test system of assay [1] is Vero E6 infected with SARS-CoV-2. As to the kind of experiment: morphology score (similarity to uninfected cells); higher = more like uninfected cells. The note with it: 24 h.
Assay [2] shares this test system. As to the kind of experiment: SARS-CoV-2 infection rate relative to infected DMSO; higher = more infection, active = 60 or less. The note with it: 24 h.

In turn, `Nc1nc(=O)c2sc(=O)n([C@@H]3O[C@H](CO)[C@@H](O)[C@H]3O)c2[nH]1` (10 µM) came in with a morphology score in assay [1] of 0.013. Moreover, the SARS-CoV-2 infection rate in assay [2] is 100% (inactive).
`CO/N=C(\C(=O)N[C@@H]1C(=O)N2C(C(=O)[O-])=C(C[N+]3(C)CCCC3)CS[C@H]12)c1csc(N)n1` [cefepime] (10 µM) displayed a morphology score in assay [1] of 0.0622. The SARS-CoV-2 infection rate in assay [2] was 114% (inactive).
On the same counts, the results for `Cn1cc(-c2ccc3c(c2)CCN3C(=O)Cc2cccc(C(F)(F)F)c2)c2c(N)ncnc21` (0.833333 µM) are 0.029 and 92% (inactive).
On the same counts, the results for `C=CC(C)(C)c1cc(/C=C/C(=O)c2ccc(O)cc2)c(OC)cc1O` [licochalcone-A] (10 µM) are -0.0626 and 114% (inactive).
On the same counts, the results for `O=C(O)c1ccc(CN2CCC(CN[C@@H]3C[C@H]3c3ccccc3)CC2)cc1` (10 µM) are 0.106 and 98% (inactive).
`COc1cc2c(cc1OC)CN(CCc1ccc(NC(=O)c3cc(OC)c(OC)cc3NC(=O)c3cnc4ccccc4c3)cc1)CC2` [tariquidar] (10 µM): the morphology score in assay [1] was -0.0369. Moreover, in assay [2], the SARS-CoV-2 infection rate is 108% (inactive).
On the same counts, the results for `CC(C)(Sc1cc(C(C)(C)C)c(O)c(C(C)(C)C)c1)Sc1cc(C(C)(C)C)c(O)c(C(C)(C)C)c1` [probucol] (10 µM) are 0.0913 and 100% (inactive).
On the same counts, the results for `CO[C@]12C[C@@H](COC(=O)c3cncc(Br)c3)CN(C)[C@@H]1Cc1cn(C)c3cccc2c13` [nicergoline] (10 µM) are 0.275 and 81% (inactive).
On the same counts, the results for `CCN(CCCOc1ccc2c(Nc3cc(CC(=O)Nc4cccc(F)c4)[nH]n3)ncnc2c1)CCOP(=O)(O)O` [barasertib] (0.833333 µM) are 0.0323 and 112% (inactive).
The compound `COc1cccc(OC)c1OCCNC[C@H]1COc2ccccc2O1` (10 µM) yielded a morphology score in assay [1] of 0.138. In assay [2], the SARS-CoV-2 infection rate was 108% (inactive).
On the same counts, the results for `COc1ccc(OC)c(CN(C(C)=O)c2cc(F)ccc2Oc2ccccc2)c1` (10 µM) are 0.0987 and 95% (inactive).
On the same counts, the results for `COc1ccc2cc(-c3nc(-c4ccc([S+](C)[O-])cc4)[nH]c3-c3ccncc3)ccc2c1` (stereo not given) [tie2-kinase-inhibitor] (10 µM) are 0.619 and 72.5% (inactive).
On the same counts, the results for `COc1cc2nccc(Oc3ccc(NC(=O)NC4CC4)c(Cl)c3)c2cc1C(N)=O` [lenvatinib] (10 µM) are 0.239 and 100% (inactive).
`NC(=O)OCC(O)COc1ccc(Cl)cc1` (stereo not given) [chlorphensin-carbamate] (10 µM) gave a morphology score in assay [1] of -0.0129. Moreover, the SARS-CoV-2 infection rate in assay [2] was 112% (inactive).
The compound `Cc1cccc(C(=O)O)c1O` [hydroxytoluic-acid] (10 µM) showed a morphology score in assay [1] of -0.137. Also, the SARS-CoV-2 infection rate in assay [2] was 106% (inactive).
On the same counts, the results for `CC(C)[C@H](C(=O)Nc1ccc(C(=O)NO)cc1)c1ccccc1` (10 µM) are 0.0602 and 104% (inactive).
On the same counts, the results for `COc1cc(OC)c(OC)cc1C=O` [asaraldehyde] (10 µM) are -0.0171 and 110% (inactive).
On the same counts, the results for `CCCCCCCCCCCCCCCC(=O)OC[C@@H](NC(=O)C(Cl)Cl)[C@H](O)c1ccc([N+](=O)[O-])cc1` [chloramphenicol-palmitate] (10 µM) are 0.04 and 106% (inactive).
Take `CC(C)n1nc(-c2cc3cc(O)ccc3[nH]2)c2c(N)ncnc21` (10 µM): the morphology score in assay [1] is -0.0614. In addition, in assay [2], the SARS-CoV-2 infection rate is 95.5% (inactive).
On the same counts, the results for `CN1CCC(c2c[nH]c3ccc(O)cc23)CC1` (10 µM) are 0.214 and 101% (inactive).
On the same counts, the results for `Clc1ccc2c(c1)N=C(N1CCNCC1)c1ccccc1N2` [desmethylclozapine] (10 µM) are 0.467 and 53.5% (active).
Turning to `COc1cc2nc(N3CCCN(C)CC3)nc(NC3CCN(Cc4ccccc4)CC3)c2cc1OC` (0.833333 µM), the morphology score in assay [1] was determined as 0.456. Further, the SARS-CoV-2 infection rate in assay [2] was 73.5% (inactive).
On the same counts, the results for `C/C(=N\NC(=N)N)c1cc(NC(=O)CCCCCCCCC(=O)Nc2cc(/C(C)=N/NC(=N)N)cc(/C(C)=N/NC(=N)N)c2)cc(/C(C)=N/NC(=N)N)c1` [semapimod] (0.833333 µM) are -0.352 and 115% (inactive).
On the same counts, the results for `CC[C@H](CO)Nc1nc(NCc2ccccc2)c2ncn(C(C)C)c2n1` [roscovitine] (10 µM) are -0.0602 and 96% (inactive).
In the case of `Cn1c(=O)c(F)c(Nc2ccc(I)cc2F)c2c(=O)n(C[C@@H](O)CO)cnc21` (0.833333 µM), the morphology score in assay [1] was -0.0443. For the same compound, in assay [2], the SARS-CoV-2 infection rate is 109% (inactive).
On the same counts, the results for `C=C[C@@]1(C)CC(=O)[C@]2(O)[C@@]3(C)[C@@H](O)CCC(C)(C)[C@@H]3[C@H](O)[C@H](OC(C)=O)[C@@]2(C)O1` [colforsin] (10 µM) are 0.455 and 83% (inactive).
On the same counts, the results for `O=C(O)c1c(Cl)c(Cl)c(Cl)c(Cl)c1-c1c2cc(I)c(=O)c(I)c-2oc2c(I)c(O)c(I)cc12` [rose-bengal] (0.833333 µM) are 0.318 and 98.2% (inactive).
On the same counts, the results for `O=C(O)c1cc(O)c(O)c(O)c1` [gallic-acid] (10 µM) are -0.19 and 110% (inactive).
Turning to `C[N@+]1(CC2CC2)CC[C@]23c4c5ccc(O)c4O[C@H]2C(=O)CC[C@@]3(O)[C@H]1C5` [methylnaltrexone] (10 µM), the morphology score in assay [1] was -0.0178. In addition, the SARS-CoV-2 infection rate in assay [2] was 118% (inactive).
On the same counts, the results for `Cc1ccc(F)c(NC(=O)Nc2ccc(-c3cccc4[nH]nc(N)c34)cc2)c1` [linifanib] (10 µM) are -0.188 and 118% (inactive).
